In all, about 140,000 compounds went through this assay and about 4,300 (3.1%) were called active. About 21% were inconclusive and are not listed. For the sample, actives were picked, then their nearest neighbours and some compounds at random. Values without a mark were called inactive.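 How the source made its calls: active means readout at or below -70, meaning at least 70% loss of cells showing the perinucleolar compartment, a nuclear body marking cancer cells; inconclusive means readout between -30 and a set limit; inactive means the rest.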

A short description of this assay: High Content Assay for Compounds that inhibit the Assembly of the Perinucleolar Compartment. To be noted: PC3M PTB-GFP, PNC prevalence imaging, 16 h; at 10 µM; stronger effect = lower value. The text has this: High Content Assay for Compounds that inhibit the Assembly of the Perinucleolar Compartment NIH Chemical Genomics Center [NCGC] NIH Molecular Libraries Probe Centers Network [MLPCN] MLPCN Grant: MH082371-01A2 Assay Submitter (PI): Sui Huang, Northwestern University, Feinberg School of Medicine, Cell and Molecular Biology, Chicago, Illinois. The perinucleolar compartment (PNC) is a non-membrane-bound nuclear subdomain that is associated with but structurally distinct from the nucleolus. The PNC is a heritable trait, in which the number of PNCs per cell in daughter cells often mimics that of their mother cells. The PNC is heterogeneous in shape, is stable through interphase, disassembles during mitosis, and reassembles in early G1. The PNC is concentrated with newly synthesized RNA polymerase III (pol III) RNAs (MRP RNA, RNAse P H1 RNA, hY RNAs[hY1, 2, 5], Alu RNA, and SRP [7SL] RNA) and RNA binding proteins (nucleolin, PTB, CUG-BP, KSRP, Raver1, Raver2, and Rod). […] Extensive in vitro studies have shown that the PNC is unique to tumor cells and preferentially forms in tumor cells derived from solid tissues. Examination of cancer cell lines from various origins and malignant capacities has shown that PNC prevalence correlates with the malignancy of tumors and has the potential to be developed as a pan-cancer prognostic marker. […] Although the PNC is associated with a DNA locus and a handful of components have been identified, much remains to be investigated regarding the structure and function of the PNC and its mechanistic link to cancer. We have previously shown that PNC prevalence reduction is a valid strategy to identify compounds that can be used to study the structure and function of the PNC. It is necessary, however, to create a screening platform that is able to test a large number of compounds in an automated fashion. Here we report the development and robustness of an automated whole-cell phenotypic image-based screening assay that is capable of identifying such compounds.
PNC High Content Imaging Assay Procedure: 1. Cells at a density of 75-90% confluency in T175 flasks were harvested using 7 ml TrypLE Express cell dissociation reagent. After dissociation (5 minutes room temperature incubation) 10 ml of complete media was added to the TrypLE/cell suspension. The liquid was transferred to a 50 ml Conical tube and cells were pelleted at 1000 RPM for 5 min. Supernatant was removed and cells were resuspended to a final density of 150-200 cells/ul in complete media. 2. Cells were plated in 5 ul volume (750-1000 cells/well) into 1536 well Black uclear Aurora Low Base plates and allowed to recover and adhere at 37 C in a humidified 5% CO2 incubator for 4 hours. 3. After 4 hour incubation, compound libraries (23 nl of […] in columns 5-48) were transferred to the plates in duplicate using a 1536 well pintool. Camptothecin positive control (59 uM final) was added to column 2 and 1:3 dilutions of camptothecin was added to column 3. DMSO negative controls were present in columns 1 and 4. 4. After a 16 hour incubation in the 37 C incubator, cells were fixed by the addition of 4 ul of 6% EM grade paraformaldehyde (containing 0.1% triton X 100) directly to the cells. The plates were incubated at room temperature for 20 minutes. The liquid was removed using a 32 channel Kalypsys aspirator and the fixed cells were washed twice with 5 ul PBS followed by a final addition of 5 ul PBS containing 1 ug/ml Hoechst 33342. 5. Fixed plates were sealed and sotred at 4C until imaged. 6. Plates were imaged on an InCell 1000 automated microscope using a 20 x objective, a standard FITC filter set, no camera binning, and an exposure time of ~100-150 msec/well. 7. Data analysis. PNC prevalence was determined using the Multitarget analysis module from InCell Workstation software (V3.5 ) and analysis was run on a quad core workstation using the Incell Developer Toolbox (V1.7). […]
On to `COc1ccc(COC(=O)N/N=C(\C)CC(=O)Nc2ccc(Cl)cc2)cc1`, for which the activity change (PNC), negative = inhibition was 20.7%.

As to `O=C(N/N=C/c1ccc(Br)o1)c1cncc(Br)c1`, the activity change (PNC), negative = inhibition was -10.5%.

In the case of `CC1=C[C@H]2Cc3cc(C)cc(C)c3S(=O)(=O)[C@@H]2C=C1`, the activity change (PNC), negative = inhibition was 28.1%.

As to `CC1(C)Cc2cccc(OCC(=O)N3CCN(c4ccc([N+](=O)[O-])cc4)CC3)c2O1`, the activity change (PNC), negative = inhibition is 7.92%.

Regarding `Cc1cc(Cl)c(S(=O)(=O)NCC2CCCO2)cc1OCC(N)=O` (stereo not given), the activity change (PNC), negative = inhibition was 9.99%.

As for `O=C(N/N=C/c1coc2ccccc2c1=O)c1cc2ccccc2o1`, the activity change (PNC), negative = inhibition is 11%.

Regarding `Cc1ccc(S(=O)(=O)N(CC(=O)Nc2cccc([N+](=O)[O-])c2)Cc2ccc(Cl)cc2)cc1`, the activity change (PNC), negative = inhibition was 34.5%.

With `O=C1C2C3C=CC(C4CC34)C2C(=O)N1c1nccs1` (stereo not given), the activity change (PNC), negative = inhibition is 23.7%.

For the compound `Cc1cccc(OCCNC(=S)NC(=O)c2cccnc2)c1`, the activity change (PNC), negative = inhibition was 17.2%.

Consider `Cc1noc(NS(=O)(=O)c2ccc(NC(=O)C34CCC(CC3)C4)cc2)c1C`, for which the activity change (PNC), negative = inhibition is -120% (active).

Take `O=C(NC1CCCC1)C(NS(=O)(=O)c1ccc(Br)s1)c1ccccc1` (stereo not given): the activity change (PNC), negative = inhibition is 48.1%.

As for `COc1cc2c(cc1OC)C(Nc1ccc(S(N)(=O)=O)cc1)=NC(C)(C)C2`, the activity change (PNC), negative = inhibition was -18.6%.

Turning to `COc1ccccc1N1CCN(Cc2ccc(OC)c3ccccc23)CC1`, the activity change (PNC), negative = inhibition was -100% (active).

Consider `COc1ccc(/C=C/C(=O)OCC(=O)Nc2cccc(Oc3ccccc3)c2)c(OC)c1`, for which the activity change (PNC), negative = inhibition is 25.2%.

With `Cc1cc(C)c2c(c1)cc(C)c1nnc(SCC(=O)Nc3cc(C)on3)n12`, the activity change (PNC), negative = inhibition is -88.4% (active).

In the case of `COc1ccc(NC(=O)CN2CCN(S(=O)(=O)c3ccc(F)cc3)CC2)cc1Cl`, the activity change (PNC), negative = inhibition was -123% (active).

As for `COc1ccc(-c2c(C(C)=O)c(C)nc3sc4c(=O)n(-c5ccc(C)cc5)nnc4c23)cc1`, the activity change (PNC), negative = inhibition is -106% (active).

With `COc1ccc(-n2nnnc2-c2nc3ccccc3s2)cc1`, the activity change (PNC), negative = inhibition is -8.45%.

Consider `S=C(NCCc1ccccc1)NCc1ccccc1Cl`, for which the activity change (PNC), negative = inhibition was 29.5%.

On to `C=CCn1c(SCc2csc(C)n2)nc2scc(-c3ccc(C)o3)c2c1=O`, for which the activity change (PNC), negative = inhibition was -99.5% (active).

`O=C(/C=C/c1c(Cl)cccc1Cl)NCc1ccccc1`: the activity change (PNC), negative = inhibition is -1.54%.

Regarding `C/C(=N\NC(=O)Cc1ccc(Cl)cc1)c1ccccn1`, the activity change (PNC), negative = inhibition was -18.2%.

Turning to `O=C(CSc1nnc(Nc2ccccc2)s1)Nc1cccnc1Cl`, the activity change (PNC), negative = inhibition was -10.3%.

For the compound `Cc1nc(NCc2ccccc2)c(C(N)=O)c2c1COC(C)(C)C2`, the activity change (PNC), negative = inhibition was -122% (active).

For `CCOC(=O)COc1ccc([N+](=O)[O-])cc1`, the activity change (PNC), negative = inhibition was 14.3%.

Regarding `Cc1ccc2c(c1)C(c1ccccc1)N(C(=O)c1ccc(S(=O)(=O)N3CCOCC3)cc1)CC(=O)N2` (stereo not given), the activity change (PNC), negative = inhibition was 7.14%.

For `Cc1cc(C)nc(N2CCN(c3ncnc4c3oc3ccccc34)CC2)n1`, the activity change (PNC), negative = inhibition is -114% (active).

As to `COc1ccc(N2C(=O)C(O)C2c2ccc(C)cc2)cc1` (stereo not given), the activity change (PNC), negative = inhibition was -29.1%.

As to `CCOc1ccc(NCCC(=O)c2ccc3c(c2)OCO3)cc1`, the activity change (PNC), negative = inhibition was 23%.

`O=C(NC1CC1)c1cccc(Br)c1`: the activity change (PNC), negative = inhibition is 8.13%.

Take `COC(C(=O)Nc1ccc(C(C)=O)cc1)c1ccccc1` (stereo not given): the activity change (PNC), negative = inhibition was -124% (active).

Consider `CC(C)C(C)NC(=O)COc1ncnc2ccccc12` (stereo not given), for which the activity change (PNC), negative = inhibition is 23%.

In the case of `S=C(NCCc1ccccc1)NCC1CCCO1` (stereo not given), the activity change (PNC), negative = inhibition was -9.43%.

`CN1/C(=C\C(=O)c2cccnc2Cl)C(C)(C)c2ccccc21`: the activity change (PNC), negative = inhibition was 78%.

For `Nc1cccc(-c2cc(-c3ccccc3)nc(-c3cccc(N)c3)n2)c1`, the activity change (PNC), negative = inhibition was -112% (active).

Take `O=C(c1ccc(CSc2ccccc2)cc1)N1CCCCCC1`: the activity change (PNC), negative = inhibition is -13.8%.

Consider `Cc1ccc(NC(=O)CC2C(=O)N(Cc3ccccc3)C(=S)N2NC(=O)c2cccc(F)c2)c(C)c1` (stereo not given), for which the activity change (PNC), negative = inhibition is -107% (active).

For the compound `CCCCN(CC)CCNC(=O)c1[nH]c(C)c(C(C)=O)c1C`, the activity change (PNC), negative = inhibition is -4.29%.

Turning to `O=C(Nc1ccccc1Cc1ccccc1)c1ccc2c(c1)SC1=NS(=O)(=O)CCN12`, the activity change (PNC), negative = inhibition is 18.7%.

For the compound `CCOC(=O)C1=C(CSc2nnnn2C)N(C)C(=O)NC1c1ccccc1` (stereo not given), the activity change (PNC), negative = inhibition was 19.9%.

Take `CCOC(=O)c1c(NC(=O)c2ccc(N3CCOCC3)c([N+](=O)[O-])c2)sc(C)c1C`: the activity change (PNC), negative = inhibition was 28.7%.

In the case of `CC(=O)N/C(=C/c1ccc(Cl)cc1)C(=O)NCCc1c[nH]c2ccccc12`, the activity change (PNC), negative = inhibition is 19.3%.

For `COc1ccc(NC(=O)Nc2ccc3nc(C)c(C)nc3c2)cc1`, the activity change (PNC), negative = inhibition was 5.41%.

As to `O=C(COC(=O)c1c2c(nc3ccccc13)/C(=C\c1cccs1)CCC2)Nc1ccccc1Cl`, the activity change (PNC), negative = inhibition is -25.2%.

Regarding `CC1=C(C(=O)Nc2ccccc2)C(c2ccco2)C(C#N)=C(SCC(N)=O)N1` (stereo not given), the activity change (PNC), negative = inhibition is -15.2%.

The values above are taken from PubChem BioAssay AID2417 (National Center for Advancing Translational Sciences (NCATS), 2010).
